This is an account of results in PubChem BioAssay (NCI).

Where “and” joins values, the source holds several entries; their conditions need not be identical. Identical values can stand only once. Compounds without any hit were thinned out: in the full panel of roughly 83,000, 20% have a hit.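 Percent growth is the endpoint: 0 to 100 indicates growth inhibition (40 means 60% inhibition), 0 means no net growth, and negative values indicate cell death.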 A number with no mark means an inactive call. Calls of active or inactive are those of the source. How the source made its calls: active means growth percent below 10; inactive means the rest.

Some test systems named below: DU-145 prostate; K-562 leukemia; MALME-3M melanoma; MDA-MB-231 breast; RXF 393 renal; SF-268 CNS; SF-295 CNS; SF-539 CNS; UACC-257 melanoma; M14 melanoma; HCT-15 colon; HT29 colon; SNB-75 CNS; SNB-19 CNS; U251 CNS; PC-3 prostate; UACC-62 melanoma; SK-MEL-28 melanoma; SK-MEL-5 melanoma; LOX IMVI melanoma.
Common to all, as to test: NCI-60 one-dose screen, 48 h (100 = growth as untreated, 0 = no growth, -100 = all killed)
What all share (details): 10 µM unless noted

For the molecule `Nc1ccc2c(O)cc(S(=O)(=O)O)cc2c1`, the growth in the assay with DU-145 prostate was 114% and 110%; with K-562 leukemia, 93% and 96.7%; in the assay with MALME-3M melanoma, 122% and 111%; in the assay on MDA-MB-231 breast, 107% and 106%; in the assay with RXF 393 renal it was 110% and 89.3%; in the assay on SF-268 CNS, 118% and 101%. For the same molecule, the growth in the assay with SF-295 CNS was 99.5%; in the assay on SF-539 CNS, 87.2% and 96%; in the assay with UACC-257 melanoma it was 101% and 94.3%; in the assay on M14 melanoma it was 98.7%; in the assay on HCT-15 colon it was 104% and 105%; with HT29 colon, 102% and 106%. For the same molecule, the growth with SNB-75 CNS was 99.7%; in the assay with SNB-19 CNS, 91.6% and 104%; with U251 CNS, 101%; with PC-3 prostate, 85.5%; in the assay on UACC-62 melanoma, 93.7% and 103%; with SK-MEL-28 melanoma, 101% and 114%.
In the case of `CC(C)NC(=O)N/C=C(\C#N)C(N)=O`, the growth was 107% in the assay with DU-145 prostate; 116% in the assay on K-562 leukemia; 89.3% in the assay on MALME-3M melanoma; 111% with MDA-MB-231 breast; 98.9% with RXF 393 renal; 101% with SF-268 CNS. For the same molecule, the growth in the assay on SF-295 CNS is 102%; with SF-539 CNS, 97.9%; in the assay on M14 melanoma, 95.3%; in the assay with HCT-15 colon, 101%; in the assay with HT29 colon, 107%; in the assay with SNB-75 CNS, 83.2%. Besides, the growth is 110% in the assay with SNB-19 CNS; 114% with U251 CNS; 94.9% with PC-3 prostate; 101% in the assay with SK-MEL-5 melanoma; 101% in the assay on UACC-62 melanoma; 97.2% with LOX IMVI melanoma. For the same molecule, the growth in the assay on SK-MEL-28 melanoma was 100%.
With `O=C(/C=C/c1ccccc1)c1ccccc1`, the growth was 97.7% in the assay on DU-145 prostate; 128% in the assay on MALME-3M melanoma; 110% with MDA-MB-231 breast; 114% in the assay on RXF 393 renal; 97.2% in the assay with SF-268 CNS; 99.1% with SF-295 CNS. In addition, the growth in the assay with SF-539 CNS was 88.2%; with UACC-257 melanoma, 106%; in the assay on M14 melanoma, 98.1%; with HCT-15 colon it was 86.3%; in the assay on HT29 colon, 68.9%; in the assay with SNB-75 CNS it was 101%. For the same molecule, the growth with SNB-19 CNS is 79%; with U251 CNS, 75.1%; in the assay on PC-3 prostate it was 111%; in the assay with UACC-62 melanoma, 102%; in the assay on SK-MEL-28 melanoma, 115%.
Regarding `CC(=O)NCC(=O)c1ccc([N+](=O)[O-])cc1`, the growth in the assay on DU-145 prostate is 109%; in the assay on K-562 leukemia, 101%; in the assay on MALME-3M melanoma, 101%; in the assay on MDA-MB-231 breast it was 97.7%; in the assay with SF-268 CNS it was 99.1%; in the assay with SF-295 CNS it was 106%. Also, the growth in the assay on SF-539 CNS was 109%; in the assay on UACC-257 melanoma, 101%; with M14 melanoma it was 109%; in the assay with HCT-15 colon, 111%; in the assay on HT29 colon, 107%; in the assay on SNB-75 CNS, 99.1%. Besides, the growth in the assay on SNB-19 CNS is 103%; in the assay on U251 CNS, 102%; in the assay with PC-3 prostate it was 98.4%; with SK-MEL-5 melanoma, 103%; in the assay on UACC-62 melanoma, 101%; in the assay with SK-MEL-28 melanoma, 105%.
As to `O=C(O)CCCl`, the growth is 114% in the assay with DU-145 prostate; 111% in the assay with K-562 leukemia; 115% in the assay on MALME-3M melanoma; 125% in the assay on MDA-MB-231 breast; 103% in the assay on RXF 393 renal; 108% in the assay with SF-268 CNS. Besides, the growth is 99.8% with SF-539 CNS; 111% in the assay on UACC-257 melanoma; 129% in the assay with M14 melanoma; 108% in the assay on HT29 colon; 97.9% with SNB-75 CNS; 104% with SNB-19 CNS. The growth is 101% in the assay with U251 CNS; 96.8% in the assay on PC-3 prostate; 99.2% in the assay with SK-MEL-5 melanoma; 110% in the assay with UACC-62 melanoma; 105% in the assay on SK-MEL-28 melanoma.
Consider `CC1CCC2(OC1)OC1CC3C4CC=C5CC(O)CCC5(C)C4CCC3(C)C1C2C` (stereo not given), for which the growth in the assay on DU-145 prostate was 107%; in the assay with K-562 leukemia, 97.3%; in the assay on MALME-3M melanoma it was 120%; with MDA-MB-231 breast, 100%; in the assay on SF-268 CNS, 89.6%; in the assay on SF-295 CNS, 119%. The growth with SF-539 CNS is 91.2%; in the assay on UACC-257 melanoma, -3.06% (active); with M14 melanoma, 102%; in the assay on HCT-15 colon it was 105%; in the assay with HT29 colon it was 108%; with SNB-75 CNS it was 83%. Further, the growth with SNB-19 CNS is 96.1%; in the assay on U251 CNS it was 94.8%; in the assay on PC-3 prostate, 96.4%; with UACC-62 melanoma, 90.6%; in the assay with LOX IMVI melanoma, 91.2%; in the assay with SK-MEL-28 melanoma it was 115%.
In the case of `CN1CNC(=O)NC1`, the growth in the assay on DU-145 prostate was 118% and 106%; with K-562 leukemia, 112% and 86%; in the assay on MALME-3M melanoma, 120% and 96%; in the assay on MDA-MB-231 breast it was 119% and 102%; in the assay with RXF 393 renal, 102% and 106%; in the assay on SF-268 CNS, 111% and 103%. The growth was 96.5% and 104% with SF-295 CNS; 111% and 98.4% in the assay with SF-539 CNS; 111% and 86.9% with UACC-257 melanoma; 97.2% and 106% in the assay with M14 melanoma; 109% and 101% with HCT-15 colon; 101% in the assay on HT29 colon. The growth is 94.8% and 110% with SNB-75 CNS; 109% and 103% in the assay on SNB-19 CNS; 118% and 87.5% in the assay on U251 CNS; 94% and 87.2% in the assay on PC-3 prostate; 111% and 107% with UACC-62 melanoma; 113% and 118% with SK-MEL-28 melanoma.
